Bioassay records (PubChem BioAssay)
In the library only some 11% were active in any assay of this set; here they are far more common.
IMPase inh: cell-permeable inhibitors of inositol monophosphatase (IMPase); CHO-M1 cells, IP1 accumulation, HTRF TR-FRET ratio; inhibition (IP1 accumulation), % at 46.1 µM; 120,000 tested, under 10 active; AID 901; active means well fitted curve in the direction sought with a large enough effect in the signal ratio, not every such curve was filed as active; inconclusive means small, poorly fitted or top-dose-only effect, or a change in a side signal; inactive means no such curve, though single readings can be large or run the other way; the % refers to the signal ratio;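 further: cells stimulated with carbachol in lithium chloride buffer; plate controls were DMSO basal wells for no effect and reference inhibitor wells for full effect; higher means more IMPase inhibition seen as more IP1 and lower FRET ratio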
Target sequence (P97697 whole entry, looked up): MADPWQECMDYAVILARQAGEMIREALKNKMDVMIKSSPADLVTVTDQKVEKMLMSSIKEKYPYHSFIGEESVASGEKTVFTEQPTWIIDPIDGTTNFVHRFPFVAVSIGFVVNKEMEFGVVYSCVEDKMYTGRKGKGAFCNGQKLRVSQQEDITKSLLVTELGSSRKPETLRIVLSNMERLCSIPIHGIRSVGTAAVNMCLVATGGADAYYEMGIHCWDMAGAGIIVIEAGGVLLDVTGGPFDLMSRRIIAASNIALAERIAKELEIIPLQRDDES
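In this qHTS, compounds (final up to 46 uM) act on CHO-M1 cells that are then activated through the M1 receptor with carbachol, in pH 7.4 buffer containing 50 mM LiCl, for 30 min. IP1 accumulation is quantified by the IP-One immunoassay.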
PNC assembly inh: blocks assembly of the perinucleolar compartment | AID 2417 | PC3M PTB-GFP, PNC prevalence imaging, 16 h; active compounds read low | 140,000 tested, 3.1% active | activity change (PNC), negative = inhibition, % at 10 µM;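 active means readout at or below -70, meaning at least 70% loss of cells showing the perinucleolar compartment, a nuclear body marking cancer cells; inconclusive means readout between -30 and a set limit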;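 further: plate controls were DMSO wells for no effect and camptothecin positive control wells for full effect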
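Compounds are pinned in duplicate onto adhered PC3M cells stably expressing GFP-tagged PTB and incubated 16 h at 37 C. Cells are then fixed, nuclei stained with Hoechst, and PNC-positive cells counted.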
ALDH1A1 block: inhibitors of human aldehyde dehydrogenase 1A1 | P00352 | Purified ALDH1A1, NADH fluorescence, propionaldehyde substrate | Potency, µM (top dose mostly 75.3 µM), inactives show at the highest dose activity, negative = inhibition, usual class: inhibitors | 220,000 tested, 7.3% active | AID 1030;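 further: potency means the concentration at half of the fitted maximal effect; plate controls were no enzyme wells and a reference inhibitor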
IMPase Li cell: IMPase inhibition in cells with lithium potentiation; AID 1457; 210,000 tested, 0.35% active; CHO-M1 cells, IP1 TR-FRET (IP-One), carbachol + lithium; Potency, µM (titrated, usually from 59.4 µM), inactives show at the top dose activity, negative = IMPase inhibition, actives largely listed as inhibitors; active means well fitted inhibition curve with a large enough effect; inconclusive means small, poorly fitted or top-dose-only effect; inactive means no such curve, though single readings can be large or run the other way;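 further: IP1 builds up when IMPase is blocked and the TR-FRET signal falls; potency means the concentration at half of the fitted maximal effect; plate controls were basal vehicle for no effect and high inhibitor control for full effect; nearly all actives have a fitted effect of over 50% in size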
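Concentration–response in CHO-M1 cells, lithium-potentiated; 30 min at 37C. IP1 detected by competitive TR-FRET after 10 min lysis at RT. Hill-fitted AC50.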
HPGD block: blocks human HPGD enzyme activity; Potency, µM, without a hit: at the highest dose activity change, negative = inhibition, actives largely listed as inhibitors; AID 894; purified HPGD, NADH fluorescence kinetic, PGE2 substrate; P15428; 150,000 tested, 4.3% active; further: potency means the concentration at half of the fitted maximal effect
Target sequence (P15428 whole entry, looked up): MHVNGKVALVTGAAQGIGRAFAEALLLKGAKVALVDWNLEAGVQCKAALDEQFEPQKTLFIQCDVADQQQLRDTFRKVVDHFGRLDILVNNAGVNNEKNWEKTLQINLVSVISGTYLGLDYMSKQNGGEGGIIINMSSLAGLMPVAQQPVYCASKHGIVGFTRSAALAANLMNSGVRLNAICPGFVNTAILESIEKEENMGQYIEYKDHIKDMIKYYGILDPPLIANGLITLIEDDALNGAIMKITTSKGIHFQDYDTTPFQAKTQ
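NADH formation kinetics: reaction with 30 uM PGE2 and 1 mM NAD+ (final), 20 nM enzyme, Tris-HCl pH 8 with Tween 20, after 15 min compound preincubation at room temperature. Fluorescence change, last versus first of five reads.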
Starred values were filed as active, the others as inactive; ? = inconclusive; / = no result shown; [ ] = dose if it differs, or a comment. Unless noted, the call rests on the fitted dose curve; in most records, active means well fitted inhibition curve with a large enough effect (not every such curve was filed as active); inconclusive means small, poorly fitted or top-dose-only effect, or another doubt; inactive means no such curve, though single readings can be large or run the other way. Unless noted, on the % scale 0 is the no-effect control and ±100 the full control effect.

SMILES	IMPase inh	PNC assembly inh	ALDH1A1 block	IMPase Li cell	HPGD block
O=S(=O)(c1ccc(N=C2NN=C(c3cc(F)ccc3F)CS2)cc1)N1CCOCC1	/	/	28µM*	-13%	/
C/C(=N\NC(=O)c1ccccc1[N+](=O)[O-])c1ccc(Br)s1	/	/	3%	2%	/
CC1(C)C(O)C=C[C@@]2(C)C1CC(=O)O[C@@]1(C)C3=CC(=O)OC(c4ccoc4)[C@]3(C)CCC21 (stereo not given in full)	/	/	22µM*	20%	0%
NNC(=O)c1ccc(CSc2nc3ccccc3s2)cc1	/	/	3.5µM*	1%	/
CC(C)NC(=O)CSCc1c(Cl)cccc1Cl	0	29	?	41%[38.3 µM]	14µM*
Cc1cc(-c2nnc(CCC(=O)N(CC3CCC3)CC3CCCO3)o2)no1 (stereo not given)	/	/	10%	11%	/
COc1cccc(C(=O)N2CCN(Cc3cccc(F)c3)CC2)c1	8	-6	18µM*	20%[38.3 µM]	-1%
Fc1ccc(CN2CCCN(Cc3nc(-c4ccc5c(c4)OCO5)no3)CC2)cc1	/	/	0%	18%	/
O=[N+]([O-])c1ccc(S(=O)(=O)Cc2ccccc2)c2nonc12	/	/	1.8µM*	7%	3.2µM*
COc1ccc2c(c1)c(C(C)=O)c(C)n2-c1ccccc1	1	?	14%	0%[38.3 µM]	-7%
COc1ccc(OCc2ccc(C(=O)O)cc2)cc1	0	32	12%	17%[38.3 µM]	-7%
Cc1ccc(S(=O)(=O)Nc2cc(C(C)C)c(O)cc2C)cc1	-5	-14	2µM*	26%[38.3 µM]	-8%
CCOc1ccccc1NC(=O)N1CCCC(c2nc(-c3ccc(C)o3)no2)C1 (stereo not given)	/	/	?	7%	/
O=C1Nc2ccc(S(=O)(=O)N3CCCC3)c3cccc1c23	0	-10	?	-12%[38.3 µM]	-22%
Cc1ccc(CC(=S)N2CCOCC2)cc1	/	/	24µM*	3%	/
O=C(Nc1ccccc1)N1CCC2(CC1)CCN(C(=O)c1ccncc1)CC2	/	/	3%	4%	-2%
COc1cccc(C(=O)Nn2c(C)nnc2-n2nc(C)cc2C)c1	-10	-100*	2%	6%	-9%
CC1CN(C2=N/C(=C/c3ccc4c(c3)OCO4)C(=O)N2)CC(C)O1 (stereo not given)	/	/	-5%	17%	/
O=C(NNC1=C(C(=O)C(F)(F)F)CCC1)c1ccccc1Cl	3	5	5%	3%[38.3 µM]	14µM*
COc1cc(/C=C2\SC(c3ccccc3)=NC2=O)cc(Cl)c1O	/	/	5µM*	50%	/
C=C(C(C)=O)C(O)c1ccc(C(F)(F)F)cc1 (stereo not given)	/	/	1%	9%	-6%
CCOC(=O)c1[nH]c(C)c(C(=O)c2cc(F)ccc2F)c1C	14	-95*	-9%	5%[38.3 µM]	?
N=c1c2c(-c3ccccc3)c(-c3ccccc3)n(Cc3ccccc3)c2ncn1CCCn1ccnc1	5	-98*	0%	25%[38.3 µM]	-16%
CNC1=C(Br)C(=O)c2ccncc2C1=O	/	/	-11%	31%	-15%
O=C(N/N=C/c1ccc(N2CCOCC2)o1)c1cccc(C(F)(F)F)c1	-1	-100*	?	34%	?
SMILES	IMPase inh	PNC assembly inh	ALDH1A1 block	IMPase Li cell	HPGD block
CCC(=O)N1CCN(c2ccccc2NC(=S)NC(=O)c2cccc([N+](=O)[O-])c2)CC1	/	/	14µM*	14%	/
CCOC(=O)c1sc(NC(=O)CC)nc1C	/	/	3%	7%	/
O=C1CSC(c2cn(-c3ccccc3)nc2-c2cc3ccccc3o2)N1Cc1ccccc1 (stereo not given)	13	0	?	0%[38.3 µM]	?
N#C/C(=C\c1ccc(-c2ccc(C(=O)O)cc2)o1)C(=O)NCC1CCCO1 (stereo not given)	/	-11	?	11%	?
O=C(C[n+]1ccc(C(=O)NCc2ccccc2)cc1)c1ccc(OC(F)F)cc1	/	/	?	-3%	/
Cc1cccc(C(C)Nc2ccc([N+](=O)[O-])cn2)c1 (stereo not given)	4	-28	?	28%[38.3 µM]	?
O=C(Nc1nc(-c2ccccn2)cs1)c1ccco1	/	/	35µM*	4%	/
